High-throughput results from PubChem BioAssay.
Not all results are given here.
aSyn 5UTR act – Activators via SNCA 5'UTR binding, MLPCN | alpha-synuclein 5'UTR reporter, activators screen | activity score, % (tested at 7.5 µM), hits read low | 300,000 tested, 7.1% active | AID 1814, 2009; in the data active = activity score below about -60%
Active calls of the source: *.

SMILES | aSyn 5UTR act
Cc1ccccc1CSc1nnc(-c2ccncc2)o1 | -85.7*
COc1ccc(NC(=O)c2noc3c2CCCCC3)cc1 | -100.4*
Cc1cc(C)c2c(N)c(-c3nc4ccccc4[nH]3)sc2n1 | -130.8*
O=C(Cc1n[nH]c(=O)c2ccccc12)OCC(=O)c1ccc2c(c1)OCCO2 | 80.4
Cc1ccnc(NC(=O)c2cnc(Cl)c(Cl)c2)c1 | -61.7*
CSc1ccccc1C(=O)Nc1ccc2c(c1)OCCO2 | -64.8*
COc1cc(OC)cc(C(=O)Nc2sc3c(c2C(N)=O)CCC3)c1 | -105.4*
COc1ccc(-c2noc(-c3ccc(Cl)cc3)n2)cc1 | -131.0*
C=CCNC(=O)c1ccc(OC2CCN(S(=O)(=O)N(C)C)CC2)cc1 | -161.6*
COc1ccc2c(c1)Cc1sc(NC(=O)c3cccnc3)nc1-2 | -63.0*
CN(C(=O)c1ccc(S(=O)(=O)c2cccc(Cl)c2)c([N+](=O)[O-])c1)C1CCCCC1 | -86.4*
CC(C)c1ccc(N=C2NN=C(c3cccs3)CS2)cc1 | -145.3*
C=CCn1c(C)cc(C(=O)CSc2nc3ccccc3o2)c1C | -136.5*
O=C(Nc1sc2c(c1C(=O)NCc1ccco1)CCCC2)c1ccc2c(c1)OCO2 | -187.4*
CCOC(=O)Cc1cc(-c2ccc(O)cc2)nc2ccc3ccccc3c12 | -80.4*
COc1cc2c(cc1NC(=O)c1cccc(F)c1)CCCC2 | -75.7*
COCC(C)NC(=O)c1cc(-c2cccc(OC)c2)on1 (stereo not drawn) | -132.9*
COc1ccccc1-c1nc(-c2ccc(C)nc2OC)no1 | -113.6*
N#C/C(=N\Nc1cccc2ccccc12)c1nnc2n1CCCCC2 | -70.9*
Cc1cc(C(=O)Nc2nnc(C3CCCCC3)s2)cs1 | -136.4*
CCCCn1c(/C=N/Nc2nc3ccccc3[nH]2)nc2ccccc21 | -432.6*
CC(=O)c1ccc(NC(=O)c2noc3c2CCC3)cc1 | 71.5
O=C(Nc1ccc(F)c(Cl)c1)c1ccc2c(c1)OCO2 | -210.9*
CCOC(=O)C1CCN(c2nnc(N3CCCC3=O)s2)CC1 | -65.9*
CN(C)/C=N/c1ncn(-c2ncc(C(F)(F)F)cc2Cl)n1 | -84.8*
SMILES | aSyn 5UTR act
O=C(Cc1ccccc1)Nc1ccc(SC(F)F)cc1 | -130.1*
COc1cc(/C=N/Nc2ccc3ccccc3c2)ccc1OC(=O)c1ccco1 | -76.2*
Cc1ccc(CC(=O)O/N=C(\N)c2ccccn2)cc1 | -88.5*
Cc1csc(NC(=O)Cc2c[nH]c3ccccc23)n1 | -94.6*
CN(C)c1ccc(C2Nc3cccc4cccc(c34)N2)cc1 | -94.1*
CC(C)C(=O)Nc1cccc(C(=O)Nc2nnc(C(C)C)s2)c1 | -119.8*
CCOc1ccccc1-c1nc(-c2ccc(C)nc2OC)no1 | -207.0*
CN=C(Nc1ccc(Cl)cc1)c1ccc(C(F)(F)F)cc1 | -91.7*
Cc1cc(C(=O)COc2ccccc2[N+](=O)[O-])c(C)n1C1CC1 | -130.9*
COc1ccc(-n2cc3ccc([N+](=O)[O-])cc3n2)cc1 | -90.5*
O=C(COc1ccccc1)Nc1nnc(-c2ccc3c(c2)CCCC3)o1 | -95.0*
Cc1ccc2c(c1)COc1c3ccc(C(=O)N4CCCCC4)cc3nn1-2 | -108.3*
CC(O)CNCCCCOc1ccc(OCc2ccccc2)cc1 (stereo not drawn) | -93.3*
CCOc1cccc2c1OC(c1cc(OC)c(OC)c(OC)c1)N1N=C(c3ccc(C)o3)CC21 (stereo not drawn) | -219.4*
COc1ccc(NC(=O)Nc2nnc(-c3ccco3)s2)cc1 | -108.3*
Cc1cccc(NC(=O)c2cc(-c3cc(C)c(C)cc3O)n[nH]2)c1 | -233.8*
COc1ccc(-c2csc(NC(=O)CSc3nc(C)cs3)n2)cc1 | -152.9*
CCc1cc2c(=O)n(C(C)C(=O)OC3CCCCC3)cnc2s1 (stereo not drawn) | -137.0*
COc1cccc2sc3ccc(C#CC4(O)CCCCC4)cc3c(=O)c12 | -190.8*
Cc1ccc(-n2ncc3c(SCC(N)=O)ncnc32)cc1C | -118.5*
COc1cccc(-c2ccc(C#N)c(OC(=O)c3c(Cl)cccc3Cl)n2)c1 | -74.1*
COc1cccc(N(C(=O)c2nc3nccc(C)n3n2)c2nc3ccccc3s2)c1 | -185.2*
O=C(Nc1ccc(N2CCCCC2)c(Cl)c1)c1cccnc1 | -312.9*
C/C(=N\NC(=O)C(c1ccccc1)c1ccccc1)c1ccccn1 | 79.9
Nc1nc(N)c2sc3nc4c(cc3c2n1)CCC4 | -107.2*
SMILES | aSyn 5UTR act
Cc1cc(C(=O)N/N=C/c2cccc([N+](=O)[O-])c2)c(C)n1-c1ccccc1 | -142.2*
COc1ccc(Cl)cc1Nc1nc(N)c2ccccc2n1 | -103.3*
CCOc1ccc2nc(NC(=O)c3cnccn3)sc2c1 | -127.5*
Cc1cccc(NC(=O)C2C3CCCCC32)c1 (stereo not drawn) | -116.9*
CCN(CC)S(=O)(=O)c1cccc(C(=O)Nc2ccc3c(c2)OCO3)c1 | -125.0*
CC(C)Oc1ccc(/C=N/NC(N)=S)cc1 | -115.6*
O=C(NNC(=S)Nc1ccc(F)cc1)c1ccccc1OC(F)F | -62.7*
Cc1cccnc1NC(=S)NCCc1ccccc1 | -155.2*
CCC(=O)Nc1ccc2oc(-c3ccccc3Br)nc2c1 | -185.8*
COc1cccc2[nH]c3c(N4CCCC(C)C4)ncnc3c12 (stereo not drawn) | -143.0*
c1ccc2nc(-c3nc4ccccc4[nH]3)ccc2c1 | 74.4
Cc1ccc(C(=O)NC(=C(Cl)Cl)S(=O)(=O)c2ccc(C)cc2)cc1 | -72.2*
COc1ccc(C(=O)Nc2cccc(C(C)=O)c2)cc1OC | -70.9*
CCC(=O)NCCc1nc2cc(NC(=O)c3ccc(F)cc3)ccc2n1C | -121.5*
COc1cc(CNc2ccc3[nH]c(=O)[nH]c3c2)ccc1OCc1ccccc1F | -107.4*
CCOC(=O)c1ccc(N/C=C/C(=O)C(C)(C)C)cc1 | -137.5*
Cc1cc(C)cc(C(=O)NC(=S)Nc2ccc3c(c2)OCCO3)c1 | -218.7*
CC(=O)c1ccc(NS(=O)(=O)c2cccc(C)c2)cc1 | -127.4*
CCN1C(=O)/C(=C/N2CCc3ccccc32)SC1=S | -189.7*
CC(C)Oc1ccc(CSc2ncn[nH]2)cc1 | -83.8*
Cc1nc(N2CCN(C(=O)c3ccco3)CC2)nc2c1C(=O)CCC2 | -120.8*
O=C(NNC(=O)c1ccccc1OCc1ccccc1)c1ccccc1O | 64.9
CCN(CC)c1ccc(/C=N/n2c(-c3ccccc3Br)n[nH]c2=S)cc1 | 77.5
COc1ccc(/C=C/c2noc(-c3ccccc3O)n2)cc1 | -93.5*
O=C(Nc1cccc(Cl)c1)Nc1ccccc1C(=O)O | -119.7*
SMILES | aSyn 5UTR act
O=C(COc1ccc2ccc(=O)oc2c1)c1ccccc1 | -101.8*
Cc1ccc2nc(-c3ccc(NS(=O)(=O)c4ccc(F)cc4)cc3)sc2c1 | -133.5*
COCCn1c(C)cc(C(=O)COC(=O)c2cc3c(s2)CCC3)c1C | -78.4*
CC1CCc2nc(NC(=O)c3ccco3)sc2C1 (stereo not drawn) | 88.1
Cc1cc(C)c2c(N)c(C(=O)NNC(=O)c3ccccc3)sc2n1 | -107.8*
COc1ccc(NC(=S)NC(=O)c2ccccc2)cn1 | -137.8*
C/C(=N\Nc1cccc([N+](=O)[O-])c1)c1cc(F)ccc1O | -131.1*
O=C(Cn1nnc2ccccc2c1=O)NC1CCCCC1 | -68.3*
CCOC(=O)Cn1c(S(=O)(=O)Cc2ccccc2Cl)nc(-c2ccccc2)c1-c1ccccc1 | 54.3
COc1ccc(NC(=O)Nc2cc(C)ccc2F)cc1OC | -76.7*
CN1CCC(C2(O)c3ccccc3CCc3ccccc32)CC1 | -61.9*
Cc1ccnc(NC(=O)c2sc3ccccc3c2Cl)c1 | 78.2
C=CCN1C=CC(=C/C=C(/C#N)C(=O)OCC)C=C1 | -137.7*
O=C(CSc1ccc(-c2ccccn2)nn1)N1CCCCC1 | -66.1*
O=C(NCCOc1ccccc1)C1CCCCC1 | -88.8*
CN(C)c1ccc(C(O)Cc2nc3ccccc3n2C)cc1 (stereo not drawn) | -96.7*
CCNc1ccccc(-c2ccc3ccccc3n2)c1=O | -186.4*
